Among the data in ChEMBL document CHEMBL1961873, “Compounds: GSK PKIS; Assays: Nanosyn kinase panel” (2012) are inhibition values, retold here.

The target of test [1] is T1, Inhibitor of nuclear factor kappa-B kinase subunit epsilon (Homo sapiens) (UniProt Q14164).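 Note: reported values are averaged percent inhibition figures against human IKKε.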
T1 sequence (whole entry): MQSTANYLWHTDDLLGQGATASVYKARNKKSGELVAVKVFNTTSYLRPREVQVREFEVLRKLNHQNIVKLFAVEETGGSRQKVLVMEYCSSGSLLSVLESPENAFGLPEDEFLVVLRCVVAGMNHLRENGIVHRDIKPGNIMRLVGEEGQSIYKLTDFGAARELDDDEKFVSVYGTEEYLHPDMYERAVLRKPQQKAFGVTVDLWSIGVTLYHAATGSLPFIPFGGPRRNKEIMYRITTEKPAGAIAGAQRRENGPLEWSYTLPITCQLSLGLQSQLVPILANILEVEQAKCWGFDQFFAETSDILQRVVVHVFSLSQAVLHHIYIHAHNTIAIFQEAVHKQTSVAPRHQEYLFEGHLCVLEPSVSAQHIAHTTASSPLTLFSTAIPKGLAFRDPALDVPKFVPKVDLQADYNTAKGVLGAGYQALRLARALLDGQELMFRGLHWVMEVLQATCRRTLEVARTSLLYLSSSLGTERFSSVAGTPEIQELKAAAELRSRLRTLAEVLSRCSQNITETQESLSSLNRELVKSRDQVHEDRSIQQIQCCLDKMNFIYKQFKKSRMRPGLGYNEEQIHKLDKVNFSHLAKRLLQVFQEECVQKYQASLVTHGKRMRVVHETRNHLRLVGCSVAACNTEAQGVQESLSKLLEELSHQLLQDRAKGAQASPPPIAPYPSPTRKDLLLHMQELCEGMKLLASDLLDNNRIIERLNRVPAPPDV
The settings on record: at 1 µM.

The target in test [2] is T2, Serine/threonine-protein kinase Nek1 (Homo sapiens) (UniProt Q96PY6).
T2 sequence (whole entry): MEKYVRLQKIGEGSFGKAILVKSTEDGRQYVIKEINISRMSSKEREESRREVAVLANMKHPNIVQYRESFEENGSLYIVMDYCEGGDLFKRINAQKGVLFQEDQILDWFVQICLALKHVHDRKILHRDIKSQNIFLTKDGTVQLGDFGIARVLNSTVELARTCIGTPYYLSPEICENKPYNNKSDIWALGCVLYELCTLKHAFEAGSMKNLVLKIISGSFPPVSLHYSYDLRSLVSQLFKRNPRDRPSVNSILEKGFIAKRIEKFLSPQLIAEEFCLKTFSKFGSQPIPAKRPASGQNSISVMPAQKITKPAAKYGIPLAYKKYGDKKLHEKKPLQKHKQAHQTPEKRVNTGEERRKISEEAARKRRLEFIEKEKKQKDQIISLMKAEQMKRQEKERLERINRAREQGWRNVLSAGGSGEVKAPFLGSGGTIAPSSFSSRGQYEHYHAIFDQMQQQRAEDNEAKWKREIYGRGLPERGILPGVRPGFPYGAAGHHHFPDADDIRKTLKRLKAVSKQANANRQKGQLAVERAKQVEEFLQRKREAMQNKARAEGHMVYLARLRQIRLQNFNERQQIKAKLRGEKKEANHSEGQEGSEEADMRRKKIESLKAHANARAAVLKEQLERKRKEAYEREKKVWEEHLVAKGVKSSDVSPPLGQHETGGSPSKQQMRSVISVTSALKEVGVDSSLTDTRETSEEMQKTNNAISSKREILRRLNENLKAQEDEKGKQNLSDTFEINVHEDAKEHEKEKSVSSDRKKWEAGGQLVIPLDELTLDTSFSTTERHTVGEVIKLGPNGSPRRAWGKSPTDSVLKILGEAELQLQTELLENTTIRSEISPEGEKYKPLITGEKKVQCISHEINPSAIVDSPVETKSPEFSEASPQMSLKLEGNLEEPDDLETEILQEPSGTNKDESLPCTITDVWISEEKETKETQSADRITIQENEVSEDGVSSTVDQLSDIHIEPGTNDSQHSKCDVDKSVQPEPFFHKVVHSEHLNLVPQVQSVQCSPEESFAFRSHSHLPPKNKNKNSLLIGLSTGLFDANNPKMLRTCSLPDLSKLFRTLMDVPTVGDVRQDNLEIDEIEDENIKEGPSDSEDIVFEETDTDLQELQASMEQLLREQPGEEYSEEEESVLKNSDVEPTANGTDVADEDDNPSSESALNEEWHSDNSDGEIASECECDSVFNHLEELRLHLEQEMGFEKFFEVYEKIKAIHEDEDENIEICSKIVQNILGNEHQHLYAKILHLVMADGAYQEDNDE
As to conditions: at 0.1 µM.

In test [3] the target is T2, Serine/threonine-protein kinase Nek1 (Homo sapiens). As to conditions: at 1 µM.
The target of test [4] is T3, Serine/threonine-protein kinase Nek2 (Homo sapiens) (UniProt P51955).
T3 sequence (whole entry): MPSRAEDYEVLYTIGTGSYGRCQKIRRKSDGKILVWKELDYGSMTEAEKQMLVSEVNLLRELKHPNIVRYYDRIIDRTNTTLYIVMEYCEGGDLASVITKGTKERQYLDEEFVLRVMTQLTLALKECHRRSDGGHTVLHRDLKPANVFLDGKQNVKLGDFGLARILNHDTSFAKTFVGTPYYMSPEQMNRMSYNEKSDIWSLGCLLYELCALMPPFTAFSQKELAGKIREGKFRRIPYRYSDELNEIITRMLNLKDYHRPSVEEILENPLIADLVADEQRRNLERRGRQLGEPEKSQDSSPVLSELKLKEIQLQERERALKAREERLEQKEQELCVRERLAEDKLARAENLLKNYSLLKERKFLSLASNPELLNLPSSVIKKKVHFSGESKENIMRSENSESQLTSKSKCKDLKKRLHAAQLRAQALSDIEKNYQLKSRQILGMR
As to conditions: at 0.1 µM.

The target of test [5] is T3, Serine/threonine-protein kinase Nek2 (Homo sapiens). The settings on record: at 1 µM.
Test [6] addresses Serine/threonine-protein kinase Nek6 (Homo sapiens) (UniProt Q9HC98). As to conditions: at 0.1 µM.
Test [7] shares this target. The settings on record: at 1 µM.
Test [8] addresses Serine/threonine-protein kinase Nek7 (Homo sapiens) (UniProt Q8TDX7). As to conditions: at 0.1 µM.
For test [9] the target is unchanged. The settings on record: at 1 µM.
In test [10] the target is T4, Serine/threonine-protein kinase Nek9 (Homo sapiens) (UniProt Q8TD19).
T4 sequence (whole entry): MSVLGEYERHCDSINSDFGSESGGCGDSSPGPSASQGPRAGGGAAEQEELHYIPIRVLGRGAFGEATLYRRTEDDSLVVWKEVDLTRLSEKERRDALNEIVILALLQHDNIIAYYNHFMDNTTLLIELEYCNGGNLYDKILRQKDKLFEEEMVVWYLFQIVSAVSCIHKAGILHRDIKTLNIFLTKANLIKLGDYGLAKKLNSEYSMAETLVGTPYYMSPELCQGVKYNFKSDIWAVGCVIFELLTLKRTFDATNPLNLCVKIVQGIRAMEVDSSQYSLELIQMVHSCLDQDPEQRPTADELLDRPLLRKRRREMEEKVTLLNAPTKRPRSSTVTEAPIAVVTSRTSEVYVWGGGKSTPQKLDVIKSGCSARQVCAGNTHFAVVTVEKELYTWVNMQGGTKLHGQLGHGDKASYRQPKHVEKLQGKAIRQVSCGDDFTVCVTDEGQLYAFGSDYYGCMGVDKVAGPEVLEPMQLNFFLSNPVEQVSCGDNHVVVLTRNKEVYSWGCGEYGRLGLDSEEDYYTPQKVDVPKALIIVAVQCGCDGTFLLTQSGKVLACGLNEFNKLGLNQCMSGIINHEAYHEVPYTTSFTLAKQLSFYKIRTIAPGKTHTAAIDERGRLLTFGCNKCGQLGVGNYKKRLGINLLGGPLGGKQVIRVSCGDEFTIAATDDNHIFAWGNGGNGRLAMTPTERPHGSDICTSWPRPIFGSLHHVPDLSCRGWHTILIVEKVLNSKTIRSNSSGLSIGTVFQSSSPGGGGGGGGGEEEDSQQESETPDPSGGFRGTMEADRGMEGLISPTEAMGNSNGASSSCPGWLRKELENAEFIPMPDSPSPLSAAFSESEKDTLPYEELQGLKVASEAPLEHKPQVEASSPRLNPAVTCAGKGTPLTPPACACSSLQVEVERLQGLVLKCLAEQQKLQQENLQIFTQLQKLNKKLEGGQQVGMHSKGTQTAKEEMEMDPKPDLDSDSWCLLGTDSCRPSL
The settings on record: at 0.1 µM.

Test [11] has as its target T4, Serine/threonine-protein kinase Nek9 (Homo sapiens). As to conditions: at 1 µM.
Test [12] deals with Serine/threonine-protein kinase PLK1 (Homo sapiens) (UniProt P53350). The settings on record: at 0.1 µM.
Test [13] shares this target. As to conditions: at 1 µM.
Test [14] concerns the target T5, Dual specificity protein kinase TTK (Homo sapiens) (UniProt P33981).
T5 sequence (whole entry): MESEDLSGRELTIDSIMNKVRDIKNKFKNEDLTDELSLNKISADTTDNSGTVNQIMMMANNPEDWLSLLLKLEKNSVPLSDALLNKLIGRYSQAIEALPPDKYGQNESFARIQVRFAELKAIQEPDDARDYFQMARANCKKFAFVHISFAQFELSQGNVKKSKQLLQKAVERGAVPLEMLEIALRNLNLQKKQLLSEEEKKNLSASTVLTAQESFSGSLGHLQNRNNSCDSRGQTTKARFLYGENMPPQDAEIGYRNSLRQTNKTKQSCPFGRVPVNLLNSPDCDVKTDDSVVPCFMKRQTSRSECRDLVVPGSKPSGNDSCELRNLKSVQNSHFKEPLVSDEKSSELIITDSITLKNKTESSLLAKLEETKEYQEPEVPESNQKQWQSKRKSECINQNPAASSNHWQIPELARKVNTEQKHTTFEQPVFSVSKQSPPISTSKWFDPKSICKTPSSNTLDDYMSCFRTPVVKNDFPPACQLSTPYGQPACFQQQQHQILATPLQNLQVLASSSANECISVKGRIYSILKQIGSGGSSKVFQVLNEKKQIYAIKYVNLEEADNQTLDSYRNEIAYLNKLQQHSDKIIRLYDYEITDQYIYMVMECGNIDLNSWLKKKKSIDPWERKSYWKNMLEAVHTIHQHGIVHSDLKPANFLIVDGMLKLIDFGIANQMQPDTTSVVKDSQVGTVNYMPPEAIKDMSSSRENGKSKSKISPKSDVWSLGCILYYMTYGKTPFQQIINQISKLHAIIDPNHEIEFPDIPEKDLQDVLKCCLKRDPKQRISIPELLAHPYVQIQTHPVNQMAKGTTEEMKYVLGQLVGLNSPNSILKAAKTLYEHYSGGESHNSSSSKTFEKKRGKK
As to conditions: at 0.1 µM.

Test [15] relates to T6, Receptor-type tyrosine-protein kinase FLT3 (Homo sapiens), P36888 [D835Y].
T6 sequence (whole entry): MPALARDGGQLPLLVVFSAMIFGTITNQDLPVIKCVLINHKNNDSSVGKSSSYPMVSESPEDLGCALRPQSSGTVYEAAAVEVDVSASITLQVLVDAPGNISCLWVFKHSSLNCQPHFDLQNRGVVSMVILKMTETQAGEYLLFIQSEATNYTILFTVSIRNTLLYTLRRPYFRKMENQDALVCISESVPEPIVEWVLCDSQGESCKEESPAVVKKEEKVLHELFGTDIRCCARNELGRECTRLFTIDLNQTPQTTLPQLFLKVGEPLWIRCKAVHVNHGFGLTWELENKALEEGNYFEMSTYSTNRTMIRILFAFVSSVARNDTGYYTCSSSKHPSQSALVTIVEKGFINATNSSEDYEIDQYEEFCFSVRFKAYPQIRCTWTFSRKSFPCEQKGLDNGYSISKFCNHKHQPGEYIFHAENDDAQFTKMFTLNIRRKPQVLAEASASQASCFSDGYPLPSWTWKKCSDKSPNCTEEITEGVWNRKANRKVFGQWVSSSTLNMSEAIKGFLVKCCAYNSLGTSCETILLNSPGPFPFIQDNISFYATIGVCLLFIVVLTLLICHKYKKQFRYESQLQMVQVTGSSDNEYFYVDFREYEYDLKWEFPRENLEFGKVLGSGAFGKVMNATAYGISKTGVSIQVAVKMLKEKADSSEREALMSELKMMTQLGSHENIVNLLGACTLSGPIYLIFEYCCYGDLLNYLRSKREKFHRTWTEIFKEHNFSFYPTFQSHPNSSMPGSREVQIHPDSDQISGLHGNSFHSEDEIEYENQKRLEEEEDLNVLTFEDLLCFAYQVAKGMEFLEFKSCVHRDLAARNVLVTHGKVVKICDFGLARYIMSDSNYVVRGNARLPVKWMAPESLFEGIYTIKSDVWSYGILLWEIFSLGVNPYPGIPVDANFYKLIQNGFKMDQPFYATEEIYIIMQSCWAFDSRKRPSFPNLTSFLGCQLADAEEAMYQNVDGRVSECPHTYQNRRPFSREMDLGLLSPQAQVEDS
The settings on record: at 1 µM.

Test [16] deals with Vascular endothelial growth factor receptor 3 (Homo sapiens) (UniProt P35916). The settings on record: at 0.1 µM.
The target is the same in test [17]. The settings on record: at 1 µM.
Test [18] deals with Macrophage colony-stimulating factor 1 receptor (Homo sapiens) (UniProt P07333). The settings on record: at 0.1 µM.
For test [19] the target is unchanged. The settings on record: at 1 µM.
Test [20] concerns the target Tyrosine-protein kinase Fyn (Homo sapiens) (UniProt P06241). As to conditions: at 0.1 µM.

Vascular endothelial growth factor receptor 3 (Homo sapiens), sequence (P35916 whole entry): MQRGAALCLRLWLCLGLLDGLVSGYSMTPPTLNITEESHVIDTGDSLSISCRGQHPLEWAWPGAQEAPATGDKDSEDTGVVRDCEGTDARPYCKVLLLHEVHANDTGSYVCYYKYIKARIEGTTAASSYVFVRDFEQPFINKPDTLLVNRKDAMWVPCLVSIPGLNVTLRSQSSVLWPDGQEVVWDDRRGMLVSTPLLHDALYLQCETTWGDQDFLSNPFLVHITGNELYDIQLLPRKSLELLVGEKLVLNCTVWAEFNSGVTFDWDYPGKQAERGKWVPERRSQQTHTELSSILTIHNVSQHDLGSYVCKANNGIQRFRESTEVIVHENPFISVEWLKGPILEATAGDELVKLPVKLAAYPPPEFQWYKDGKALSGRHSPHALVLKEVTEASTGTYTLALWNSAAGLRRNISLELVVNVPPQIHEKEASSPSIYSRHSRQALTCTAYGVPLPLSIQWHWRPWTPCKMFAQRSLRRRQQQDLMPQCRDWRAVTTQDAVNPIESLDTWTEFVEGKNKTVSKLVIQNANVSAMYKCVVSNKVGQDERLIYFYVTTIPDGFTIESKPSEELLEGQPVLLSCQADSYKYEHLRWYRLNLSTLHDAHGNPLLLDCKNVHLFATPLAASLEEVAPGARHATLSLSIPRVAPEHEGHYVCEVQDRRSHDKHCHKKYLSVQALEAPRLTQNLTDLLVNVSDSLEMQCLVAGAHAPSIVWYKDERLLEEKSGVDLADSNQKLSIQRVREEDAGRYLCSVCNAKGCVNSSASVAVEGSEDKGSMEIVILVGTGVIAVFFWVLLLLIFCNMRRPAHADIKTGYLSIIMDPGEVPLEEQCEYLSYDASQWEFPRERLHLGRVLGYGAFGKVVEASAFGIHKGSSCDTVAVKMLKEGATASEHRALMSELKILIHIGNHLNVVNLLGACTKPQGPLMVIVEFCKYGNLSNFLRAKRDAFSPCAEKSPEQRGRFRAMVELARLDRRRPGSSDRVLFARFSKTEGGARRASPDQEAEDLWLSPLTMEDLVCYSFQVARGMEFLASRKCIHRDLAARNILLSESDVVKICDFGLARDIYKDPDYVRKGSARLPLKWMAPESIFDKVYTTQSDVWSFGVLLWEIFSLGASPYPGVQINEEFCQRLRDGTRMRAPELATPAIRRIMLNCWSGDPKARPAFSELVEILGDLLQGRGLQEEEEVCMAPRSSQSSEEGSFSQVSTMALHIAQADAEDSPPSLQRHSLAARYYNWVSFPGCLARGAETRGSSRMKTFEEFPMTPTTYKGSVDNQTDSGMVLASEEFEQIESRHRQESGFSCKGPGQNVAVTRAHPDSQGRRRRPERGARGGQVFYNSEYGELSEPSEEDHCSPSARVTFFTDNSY
Serine/threonine-protein kinase Nek6 (Homo sapiens), sequence (Q9HC98 whole entry): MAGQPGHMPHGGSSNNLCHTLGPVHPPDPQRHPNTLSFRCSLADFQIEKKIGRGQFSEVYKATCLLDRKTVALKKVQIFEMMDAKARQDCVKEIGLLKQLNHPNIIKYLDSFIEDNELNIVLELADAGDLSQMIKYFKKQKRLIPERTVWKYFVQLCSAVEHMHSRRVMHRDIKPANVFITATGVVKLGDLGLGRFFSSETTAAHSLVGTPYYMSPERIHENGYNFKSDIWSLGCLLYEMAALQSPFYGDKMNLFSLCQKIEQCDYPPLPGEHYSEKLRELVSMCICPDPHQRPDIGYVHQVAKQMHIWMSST
Serine/threonine-protein kinase PLK1 (Homo sapiens), sequence (P53350 whole entry): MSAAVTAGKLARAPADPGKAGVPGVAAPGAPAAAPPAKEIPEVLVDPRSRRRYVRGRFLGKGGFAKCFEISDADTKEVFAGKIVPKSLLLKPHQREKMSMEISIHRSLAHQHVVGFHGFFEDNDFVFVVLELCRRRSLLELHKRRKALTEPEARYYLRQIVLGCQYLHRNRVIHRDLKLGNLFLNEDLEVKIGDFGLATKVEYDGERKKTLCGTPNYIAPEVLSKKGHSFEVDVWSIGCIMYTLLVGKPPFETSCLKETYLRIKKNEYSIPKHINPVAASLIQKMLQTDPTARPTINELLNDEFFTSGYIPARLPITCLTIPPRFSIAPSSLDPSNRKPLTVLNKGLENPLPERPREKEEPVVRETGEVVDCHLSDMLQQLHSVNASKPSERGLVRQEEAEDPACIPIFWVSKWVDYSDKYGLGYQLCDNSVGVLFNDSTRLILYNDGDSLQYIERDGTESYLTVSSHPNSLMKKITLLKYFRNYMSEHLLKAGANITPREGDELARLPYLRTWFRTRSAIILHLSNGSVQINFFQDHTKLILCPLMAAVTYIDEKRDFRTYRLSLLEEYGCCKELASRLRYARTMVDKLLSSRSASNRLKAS
Macrophage colony-stimulating factor 1 receptor (Homo sapiens), sequence (P07333 whole entry): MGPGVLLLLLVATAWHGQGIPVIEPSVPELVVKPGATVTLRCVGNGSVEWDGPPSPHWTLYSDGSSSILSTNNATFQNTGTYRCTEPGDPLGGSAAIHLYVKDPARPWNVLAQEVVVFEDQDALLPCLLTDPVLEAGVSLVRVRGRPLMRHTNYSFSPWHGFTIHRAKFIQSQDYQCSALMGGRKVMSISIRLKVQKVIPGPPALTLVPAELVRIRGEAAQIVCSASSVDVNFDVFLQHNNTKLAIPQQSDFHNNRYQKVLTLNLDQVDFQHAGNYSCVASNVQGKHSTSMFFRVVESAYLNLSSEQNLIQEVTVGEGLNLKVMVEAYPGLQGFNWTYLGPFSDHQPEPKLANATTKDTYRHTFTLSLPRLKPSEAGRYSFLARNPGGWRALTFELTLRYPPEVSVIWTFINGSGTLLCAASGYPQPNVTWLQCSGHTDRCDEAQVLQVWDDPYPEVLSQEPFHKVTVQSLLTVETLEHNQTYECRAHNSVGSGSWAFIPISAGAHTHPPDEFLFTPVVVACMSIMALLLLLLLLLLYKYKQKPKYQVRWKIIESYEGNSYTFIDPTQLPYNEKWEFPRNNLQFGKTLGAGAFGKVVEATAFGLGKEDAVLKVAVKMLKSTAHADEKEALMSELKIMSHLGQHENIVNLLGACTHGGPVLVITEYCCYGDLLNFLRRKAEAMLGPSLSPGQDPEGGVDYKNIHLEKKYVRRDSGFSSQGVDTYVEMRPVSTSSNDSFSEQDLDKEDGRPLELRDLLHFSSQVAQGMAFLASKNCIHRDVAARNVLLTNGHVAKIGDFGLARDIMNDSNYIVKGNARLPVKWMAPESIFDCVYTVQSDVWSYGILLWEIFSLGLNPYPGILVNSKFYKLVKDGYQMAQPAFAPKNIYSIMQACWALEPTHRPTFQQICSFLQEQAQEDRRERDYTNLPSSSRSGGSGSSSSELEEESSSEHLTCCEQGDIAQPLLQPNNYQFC
Serine/threonine-protein kinase Nek7 (Homo sapiens), sequence (Q8TDX7 whole entry, looked up): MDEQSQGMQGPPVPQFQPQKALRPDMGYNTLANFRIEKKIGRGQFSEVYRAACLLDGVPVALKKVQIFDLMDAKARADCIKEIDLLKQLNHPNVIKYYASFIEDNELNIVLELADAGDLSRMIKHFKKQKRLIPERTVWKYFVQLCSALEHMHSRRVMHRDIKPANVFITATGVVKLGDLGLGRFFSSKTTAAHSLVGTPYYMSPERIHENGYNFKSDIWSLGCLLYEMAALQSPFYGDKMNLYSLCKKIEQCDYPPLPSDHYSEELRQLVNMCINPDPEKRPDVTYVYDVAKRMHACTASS
Tyrosine-protein kinase Fyn (Homo sapiens), sequence (P06241 2-537 limits assumed): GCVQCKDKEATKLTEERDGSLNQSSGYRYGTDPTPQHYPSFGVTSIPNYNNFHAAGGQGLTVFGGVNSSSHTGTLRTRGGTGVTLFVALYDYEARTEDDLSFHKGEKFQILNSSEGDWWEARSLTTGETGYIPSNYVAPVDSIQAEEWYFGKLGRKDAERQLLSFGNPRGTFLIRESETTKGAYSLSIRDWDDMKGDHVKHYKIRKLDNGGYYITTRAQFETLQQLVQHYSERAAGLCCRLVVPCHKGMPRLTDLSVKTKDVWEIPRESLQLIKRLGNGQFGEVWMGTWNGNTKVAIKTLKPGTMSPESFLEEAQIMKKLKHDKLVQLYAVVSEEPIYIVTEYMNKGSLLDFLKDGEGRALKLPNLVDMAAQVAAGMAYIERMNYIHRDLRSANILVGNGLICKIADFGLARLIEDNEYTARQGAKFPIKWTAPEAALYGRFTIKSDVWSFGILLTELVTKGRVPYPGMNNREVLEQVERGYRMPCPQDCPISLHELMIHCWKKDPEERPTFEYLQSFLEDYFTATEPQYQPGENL

On to `COc1cccc(-n2ncc3c(N/N=C/c4ccc(C(=O)NCCN(C)C)cc4)ncnc32)c1`, for which the inhibition was -5.84% in test [1]; 2.06% in test [2]; 7.24% in test [3]; 0.16% in test [4]; 1.98% in test [5]; 1.11% in [6]. For the same molecule, the inhibition in test [7] was 0.35%; in test [8], 3.99%; in [9], -1.23%; in test [10] it was 5.54%; in test [11], 1.36%; in test [12], 1.5%. In addition, the inhibition is 2.1% in [13]; 3.48% in test [14]; 76% in test [15]; 12.1% in test [16]; 53.5% in test [17]; 6.78% in [18]. Moreover, the inhibition in test [19] was determined as 37.8%; in [20], 48.6%.

By inhibition is commonly meant the change of the read-out against control, counted positive when it falls.
